Assay outcomes (PubChem BioAssay)
HSP90 refold inh: HSP90 refolding inhibition in rabbit reticulocyte lysate; luciferase refolding luminescence, 3 h; inhibition, % at 5.6 µM; 0.91% of 290,000 active; AID 1789;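 active = inhibition above the screen-wide mean plus 3 SD, computed separately per campaign, cut at about 16% in these data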;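 also: inhibitors lower the luminescence because luciferase stays unfolded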
HIF activator: HIF pathway transcriptional activation. U2OS HRE-luciferase reporter, luminescence; normalized: DMSO 0%, desferrioxamine 100%. AID 1910. activation, % at 7.5 µM (by protocol). 0.32% of 300,000 active;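 active = mean activation of at least 10% of the iron chelator positive control signal, with at least half of replicates also reaching 10%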
ARNT-TACC3 inh: ARNT/TACC3 interaction disruption | Q9Y6A5 | AlphaScreen His-ARNT PAS-B/GST-TACC3 binding, luminescence; TACC3 fragment carries E629A point mutation | inhibition, % at 9.99 µM | 0.66% of 390,000 active;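 active = mean inhibition of replicates at least 50% and at least half of replicates each reaching 50%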
HSF1 inhib: HSF1 inhibition; NIH3T3-HGL HSE-luciferase, MG132-induced, luminescence 8 h; hits give low values; activity change, negative = inhibition, % at 7.5 µM (by protocol); 0.77% of 300,000 active; AID 2098;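 active = more than half of replicate wells show activity change below -50%, luminescence cut by over half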;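 also: luciferase reports HSF-1 transcriptional activity via heat shock element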
HSF1 activator: increases HSF-1 driven luciferase reporter signal | NIH3T3-HGL HSF-1 luciferase reporter, MG132, 8 h; 100% = twice DMSO control signal | activation, % at 9 µM | 1.7% of 300,000 active | AID 504408;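 active = mean replicate activation of at least 50% with a set share of replicates each reaching 50%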
A number is an active result. Most compounds without a hit are left out; they make up all but 3.1% or so of the library.

For CCCNC(=O)C[C@@H]1CC[C@@H]2[C@H](COc3ccc(NC(=O)c4cccc(Cl)c4)cc3C(=O)N2C)O1 the results were ARNT-TACC3 inh inactive.
O=C(C[C@H]1CC[C@@H](NS(=O)(=O)c2ccccc2)[C@@H](CO)O1)NCc1ccccc1F was read as ARNT-TACC3 inh inactive.
Screening Cn1cnc(S(=O)(=O)N[C@H]2C=C[C@@H](CC(=O)NCC3CC3)O[C@@H]2CO)c1 returned ARNT-TACC3 inh inactive.
Screening Cc1cc(Sc2nc(N)ncc2[N+](=O)[O-])ncn1 returned HSP90 refold inh inactive, HIF activator inactive, ARNT-TACC3 inh inactive, HSF1 inhib inactive and HSF1 activator inactive.
CCN(c1ccc(OC)cc1)c1ncnc2nc[nH]c12 was read as HSP90 refold inh inactive, HIF activator inactive, ARNT-TACC3 inh inactive, HSF1 inhib -64 and HSF1 activator inactive.
CCCc1nc(SCC(=O)Nc2cc(C)on2)c2ccccc2n1 was read as HSP90 refold inh inactive, HIF activator inactive, ARNT-TACC3 inh inactive, HSF1 inhib inactive and HSF1 activator 106.
O=C(C[C@@H]1CC[C@H](NC(=O)Nc2ccccc2F)[C@H](CO)O1)NCc1ccc(Cl)cc1 was read as ARNT-TACC3 inh inactive.
Screening Cn1nc(C(F)(F)F)cc1C(=O)NC1CCCCCC1 returned HSP90 refold inh inactive, HIF activator 237, ARNT-TACC3 inh inactive, HSF1 inhib inactive and HSF1 activator inactive.
C[C@H](O)C#Cc1cnc2c(c1)C(=O)N([C@H](C)CO)C[C@H](C)[C@@H](CN(C)Cc1cccc(C(=O)O)c1)O2 was read as ARNT-TACC3 inh inactive.
Screening CCOC(=O)C1(CC2CCCCO2)CCN(Cc2nc3ccccc3[nH]2)CC1 (stereo not given) returned HSP90 refold inh inactive, HIF activator inactive, HSF1 inhib -97 and HSF1 activator inactive.
Screening CCOC(=O)c1c(C)[nH]c(C(=O)N/N=C\c2ccccc2O)c1C returned HSP90 refold inh inactive, HIF activator 57, ARNT-TACC3 inh inactive, HSF1 inhib inactive and HSF1 activator inactive.
For Brc1ccc(-c2nn3c(-c4ccco4)nnc3s2)o1 the results were HSP90 refold inh inactive, HIF activator inactive, ARNT-TACC3 inh inactive, HSF1 inhib inactive and HSF1 activator inactive.
For C[C@@H]1CCCCO[C@@H](CN(C)C(=O)Nc2ccc3c(c2)OCO3)[C@H](C)CN([C@H](C)CO)C(=O)c2cc(NC(=O)c3ccncc3)ccc2O1 the results were ARNT-TACC3 inh inactive.
Nc1ccc(Sc2cnn(-c3ccccc3)c(=O)c2Cl)cc1 was read as HSP90 refold inh inactive, HIF activator inactive, ARNT-TACC3 inh inactive, HSF1 inhib inactive and HSF1 activator 57.3.
For O=C(C[C@H]1C[C@H]2c3cc(NC(=O)c4ccc5c(c4)OCO5)ccc3O[C@H]2[C@H](CO)O1)NCc1cccnc1 the results were ARNT-TACC3 inh inactive.
Screening COc1ccc(-c2nn(-c3ccccc3)cc2/C=C(\CC(=O)O)c2nc3ccccc3s2)cc1OC returned HSP90 refold inh inactive, HIF activator inactive, ARNT-TACC3 inh inactive, HSF1 inhib -70 and HSF1 activator inactive.
`Cn1c(SCC(=O)N2CCCC2)nc2ccccc21` gave HSP90 refold inh inactive, HIF activator inactive, HSF1 inhib inactive and HSF1 activator inactive.
C[C@@H]1CCCCO[C@H](CN(C)CC2CCCCC2)[C@H](C)CN([C@H](C)CO)C(=O)c2cc(NC(=O)Nc3ccccc3)ccc2O1 was read as ARNT-TACC3 inh inactive.
Screening O=C(C1CC1)N1CCc2cc(Br)cc(S(=O)(=O)NCc3ccco3)c21 returned HSP90 refold inh inactive and ARNT-TACC3 inh inactive.
For CCCNC(=O)C[C@@H]1CC[C@H]2[C@@H](COc3ccc(NC(=O)Cc4ccccc4)cc3C(=O)N2C)O1 the results were ARNT-TACC3 inh inactive.
Cc1ccc(N2C(=O)C3CC(c4ccccc4)=C4C5C=CC(C6C(=O)N(c7ccc(C)cc7C)C(=O)C56)C4C3C2=O)c(C)c1 (stereo not given) was read as HSP90 refold inh inactive, HIF activator inactive, ARNT-TACC3 inh inactive, HSF1 inhib inactive and HSF1 activator 88.
`Cc1cc(C)cc(NC(=O)c2cccc(NC(=O)c3ccco3)c2)c1` gave HIF activator 53.4, ARNT-TACC3 inh inactive, HSF1 inhib inactive and HSF1 activator inactive.
Screening O=C(CN1CCOCC1)NCC[C@@H]1CC[C@H](NC(=O)Nc2ccc(F)cc2)[C@@H](CO)O1 returned ARNT-TACC3 inh inactive.
`CCOc1cc(C(c2c(C)[nH][nH]c2=O)c2c(C)[nH][nH]c2=O)ccc1OCc1ccc([N+](=O)[O-])cc1` gave HSP90 refold inh inactive, HIF activator inactive, ARNT-TACC3 inh inactive, HSF1 inhib inactive and HSF1 activator 128.8.
For Cc1cc(=O)[nH]c(-n2nc(C)cc2C)n1 the results were HSP90 refold inh inactive, HIF activator inactive, ARNT-TACC3 inh inactive, HSF1 inhib inactive and HSF1 activator inactive.
C[C@H]1CN([C@@H](C)CO)S(=O)(=O)c2ccc(-c3cccnc3)cc2O[C@@H]1CN(C)C(=O)CC1CC1 was read as ARNT-TACC3 inh inactive.
For O=C(Nc1nc2c(F)cc(F)cc2s1)c1ccccn1 the results were HSP90 refold inh inactive, HIF activator 10, ARNT-TACC3 inh inactive, HSF1 inhib inactive and HSF1 activator 423.
Screening Cc1ccc(NC(=O)n2ncc3c(C)cccc32)c(C)c1 returned HSP90 refold inh inactive, HIF activator inactive, ARNT-TACC3 inh inactive, HSF1 inhib inactive and HSF1 activator 56.7.
`COC(=O)C1=C(C)N(Cc2ccc(OC)cc2)C(=O)C1` gave HSP90 refold inh inactive, HIF activator 223, ARNT-TACC3 inh inactive, HSF1 inhib inactive and HSF1 activator inactive.
For Cc1oc2ccc(OCc3c(F)cccc3Cl)cc2c1C(=O)O the results were HSP90 refold inh inactive, HIF activator inactive, ARNT-TACC3 inh inactive, HSF1 inhib -57.3 and HSF1 activator inactive.
For O=C(NC1=NCCS1)c1cccc(NC(=O)c2ccco2)c1 the results were HSP90 refold inh inactive, HIF activator 11.7, ARNT-TACC3 inh inactive, HSF1 inhib inactive and HSF1 activator inactive.
O=C(Nc1ccc2c(c1)[C@H]1C[C@H](CC(=O)N3CCc4ccccc4C3)O[C@H](CO)[C@H]1O2)c1ccc2c(c1)OCO2 was read as ARNT-TACC3 inh inactive.
C[C@@H]1CN([C@@H](C)CO)C(=O)c2cc(-c3cccnc3)cnc2O[C@H]1CN(C)C was read as ARNT-TACC3 inh inactive.
Screening Cc1ccc(SCC2(O)CCN(S(=O)(=O)c3ccc(Cl)cc3)CC2)cc1 returned HSP90 refold inh inactive, HIF activator inactive, ARNT-TACC3 inh inactive, HSF1 inhib inactive and HSF1 activator inactive.
`S=C(Nc1ccccc1)Nc1ccc2cn[nH]c2c1` gave HSP90 refold inh inactive, HIF activator inactive, ARNT-TACC3 inh inactive, HSF1 inhib inactive and HSF1 activator inactive.
